# The list is not random: actives were taken first. Their share in the collection is about 4.1%.
# ALR inh = inhibitors of human sulfhydryl oxidase ALR; P55789; purified ALR, DTT oxidation, H2O2 HRP-luminol luminescence; inhibition, % (concentration not given with the values); hit rate 3.8% among 290,000; AID 485317;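 active = mean replicate inhibition above about 79%, with every replicate also reaching it, limit read from the data; inconclusive = only one of the two criteria met; inactive = mean below limit and not every replicate reaching it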
# Target sequence (P55789 whole entry, looked up): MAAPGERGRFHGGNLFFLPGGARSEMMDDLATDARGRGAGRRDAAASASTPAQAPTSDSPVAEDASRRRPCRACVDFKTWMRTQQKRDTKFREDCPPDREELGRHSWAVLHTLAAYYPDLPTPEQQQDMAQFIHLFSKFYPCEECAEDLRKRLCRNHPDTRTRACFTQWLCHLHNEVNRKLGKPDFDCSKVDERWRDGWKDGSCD
# NSD2 inh = NSD2 (human) methyltransferase inhibition. hit rate 0.54% among 310,000. AID 743445. inhibition, % at 12.5 µM. NSD2 peptide methylation, AlphaScreen, 120 min; in the data active = inhibition above about 50%
# Env fusion inh = blocks HIV Env-driven cell-cell fusion. HeLa-JRFL Env/CEM21 cell fusion, luciferase. inhibition, % at 12.3 µM. hit rate 1.1% among 360,000. AID 651610;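 active = mean replicate inhibition score of at least 50 and every replicate individually at or above 50; inconclusive = only one of the two criteria met; inactive = mean below 50 and not all replicates reaching 50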;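 note: 0% = plate neutral controls and 100% = maraviroc near 300 nM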
# Casp6 inh = inhibitors of human caspase-6. P55212. purified caspase-6, Z-VEID-R110 cleavage fluorescence. inhibition, % at 12.5 µM. hit rate 0.53% among 350,000;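 active = mean inhibition across replicates at least about 35%, with every replicate also reaching that limit, limit read from the data; inconclusive = only one of the two criteria met; inactive = neither criterion met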;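 note: 0% = median of neutral control wells and 100% = no fluorescence left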
# Target sequence (P55212 24-179 limits assumed): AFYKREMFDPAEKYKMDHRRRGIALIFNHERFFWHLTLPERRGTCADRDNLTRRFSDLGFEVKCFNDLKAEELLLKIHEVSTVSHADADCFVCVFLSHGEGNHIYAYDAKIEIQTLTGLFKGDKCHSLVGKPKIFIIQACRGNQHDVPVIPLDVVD
# Target sequence (P55212 194-293 limits assumed): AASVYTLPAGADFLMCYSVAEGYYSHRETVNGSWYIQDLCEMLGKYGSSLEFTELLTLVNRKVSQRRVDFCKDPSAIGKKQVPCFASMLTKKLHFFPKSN
# PglD inh = blocks C. jejuni PglD acetyltransferase activity | purified PglD enzyme, DTNB colorimetric CoA detection | inhibition, % at 12.5 µM | hit rate 0.098% among 360,000 | AID 602405; in the data active = inhibition above about 16%, passing the limit was not always enough; inconclusive = no clear call, values can overlap the other calls
# CFTR F508del cor = correctors of CFTR F508del function in bronchial epithelial cells; hit rate 0.36% among 350,000; activity (quench increase), % at 7.58 µM; AID 720511; CFBE cells, YFP halide quenching; stimulated with forskolin plus potentiator P3; % fluorescence drop versus neutral controls;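 active = mean added fluorescence quench of at least 8% versus neutral control, with both replicates also reaching 8%; inconclusive = only one of the mean or replicate conditions met; inactive = mean below 8% and not both replicates reaching 8%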;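 note: cells transiently co-express mutant CFTR-F508del with the halide-sensitive YFP; corrector assay measuring rescue of mutant channel to the surface after 24 h compound exposure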
# * = called active by the depositor; ? = inconclusive; / = not tested or not shown; [ ] = remark or other dose.
SMILES,ALR inh,NSD2 inh,Env fusion inh,Casp6 inh,PglD inh,CFTR F508del cor
Cc1cccc2c3c([nH]c12)[C@H]1CCC(=O)N1CC3,/,/,-65[16.7 µM],1,/,-1
CS(=O)(=O)c1ccc(N)c(SSc2cc(S(C)(=O)=O)ccc2N)c1,99*,/,-1,1,1,4
Nc1c(C=C2C=CC(=O)C=C2)c(=O)nc2sc(CC(=O)N3CCCCC3)nn12,/,4,2,27,-7,-2
O=C(CSc1nc(-c2ccco2)cc(C(F)(F)F)n1)Nc1ccccc1C(F)(F)F,-1,/,74*,/,9,/
CCC(C)NC(=O)CS(=O)Cc1nc(-c2cccc(C)c2)oc1C (stereo unspecified),98*,/,-32,1,5,-3
CCN(CC)c1ccc(NC(=O)CSc2nc3ccccc3c(=O)[nH]2)cc1,?,1,/,/,-6,/
COc1ccc([N+](=O)[O-])cc1NC1C2CC3CC(C2)CC1C3 (stereo unspecified),-1,0,-11,/,3,/
CCN1[C@@H]2c3cccc(=O)n3C[C@@H]2[C@@H](CO)[C@@H]1C(=O)N1CCc2ccccc2C1,/,/,/,-3,0,-1
Cc1cccc(S(=O)(=O)N2C[C@H]3[C@@H](c4ccccc42)[C@H](CO)N3CC2CCCC2)c1,/,/,/,-1,-4,14*
Cc1ccc(C(C)C)c(OCc2ccc(C(=O)N/N=C/c3ccc(O)c(O)c3)cc2)c1,97*,18,15,/,-2,/
Cc1c(NC(=O)CN2C(=O)c3cccc4cccc2c34)c(=O)n(-c2ccccc2)n1C,-31,1,-12,/,12,/
CO[C@H]1CN(C)C(=O)c2cc(NS(=O)(=O)CC(F)(F)F)ccc2OC[C@H](C)N(Cc2cccnc2)C[C@@H]1C,/,/,/,-4,1,-3
COc1ccc(C2c3c(-c4ccccc4O)n[nH]c3C(=O)N2CCc2ccc(OC)c(OC)c2)cc1 (stereo unspecified),9,1,91*,/,0,/
Cc1ccc(CNC(=O)CCNC(=O)N2CCn3c2nc2ccccc23)cc1,94*,1,-2,-4,1,2
S=c1[nH]nc(-c2ccc(Cl)cc2)n1-c1ccc(Cl)cc1,82*,15,-6,2,1,-1
COc1ccc2c3c([nH]c2c1)[C@@H](CO)N(C(=O)C1CCCCC1)CC31CCN(C(=O)c2ccncc2)CC1,/,/,/,3,/,0
CC(NC(=O)CCn1c(=S)[nH]c2ccsc2c1=O)c1ccccc1 (stereo unspecified),95*,-1,11,2,2,1
Cc1ccc(C)c(NC(=O)Cc2nc(CCl)cs2)c1,-18,-1,0,/,-2,/
Cc1noc(C)c1S(=O)(=O)Nc1ccc2c(c1)C(=O)N([C@H](C)CO)C[C@@H](C)[C@H](CN(C)Cc1ccncc1)OCCCC[C@@H](C)O2,/,/,-18[16.7 µM],2,1,-1
C[C@H]1CN([C@@H](C)CO)C(=O)c2cc(NS(=O)(=O)c3cn(C)cn3)ccc2O[C@@H]1CN(C)Cc1ccccc1,/,/,11[16.7 µM],-1,-5,-1
Cc1onc(-c2ccccc2)c1C(=O)Nc1ncc([N+](=O)[O-])s1,47,3,72*,5,-4,2
O=C(Nc1ccc(Cl)cc1)c1cc2c(cc1O)[nH]c1ccccc12,-2,49,62*,-2,-3,4
COc1ccc2ncn(-c3ccccc3)c2c1,-10,8,68*,/,2,/
Cc1ccc(C(=O)N2CCCC(Nc3ccc(F)cc3)C2)cc1C (stereo unspecified),99*,5,-5,-1,-2,0
Cc1snc(S(=O)(=O)/C(C#N)=N/Nc2cccc(C(F)(F)F)c2)c1C#N,/,/,/,/,-7,/
SMILES,ALR inh,NSD2 inh,Env fusion inh,Casp6 inh,PglD inh,CFTR F508del cor
O=C1Nc2ccccc2N(O)N1c1cc(-c2ccccc2Cl)no1,20,4,-78,/,/,/
Cc1ccccc1S(=O)(=O)N(C)C[C@H]1OCc2ccccc2-c2c(n(C)c3ccccc23)C(=O)N([C@@H](C)CO)C[C@H]1C,/,/,/,/,-3,5
Cc1ccc(/C=C/C(=O)NC2CCCCCCC2)o1,99*,1,-3,/,/,/
CCCNC(=O)Nc1ccc2c(c1)C(=O)N(C)C[C@@H](OC)[C@H](C)CN(C(=O)C1CCC1)[C@@H](C)CO2,/,/,/,-1,-2,0
Cc1csc(NC(=O)CSc2nnc(-c3cc(C)on3)o2)n1,94*,-2,3,15,0,0
Cc1c(CCC(=O)N[C@@H](C)C(=O)O)c(=O)oc2c(C)c3oc4c(c3cc12)CCCC4,97*,0,2,0,2,0
O=C(COC(=O)Cc1cccs1)Nc1ccccc1Cl,4,-1,0,1,/,-2
CC1(C)C(c2ccccn2)=[N+]([O-])C(C)(C)N1O,9,-2,/,/,3,/
CC(C)NC(=O)N[C@H]1CC[C@@H](CC(=O)N2CCCCC2)O[C@H]1CO,/,/,-6[16.7 µM],0,0,-1
COC(=O)c1ccc(-c2nc3cc(N)ccc3o2)cc1,95*,1,/,/,4,/
COc1ccc2c3c([nH]c2c1)[C@@H](CO)N(C(=O)Cc1ccccn1)CC31CCN(Cc2ccccn2)CC1,/,/,/,-1,/,0
COc1ccc2cc(C(=O)N/N=C/c3sc4ccccc4c3O)ccc2c1,7,24,?,-4,/,2
CC(NS(=O)(=O)c1ccc(Br)cc1)C(=O)NCCc1ccccc1 (stereo unspecified),-1,-2,18,/,3,/
Cc1ccc(NCc2nc3ccccc3n2C)cc1C,98*,6,-84,-1,1,-1
COc1ccc(-c2cc(C(F)(F)F)n3nc(C(=O)NCc4ccco4)cc3n2)cc1,0,/,/,/,/,/
Cc1noc(NS(=O)(=O)c2ccc(NC(=O)CSc3nc4c(cc3C#N)CCCCC4)cc2)c1C,54,1,11,/,6,/
CCC(=O)N1CCCCN2[C@H](CO)[C@H](c3ccc(C#Cc4ccccc4)cc3)[C@@H]2C1,/,/,/,-4,1,1
CCOC(=O)CSc1nc2sc3c(c2c(=O)n1C1CCCCC1)CCN(C)C3,100*,4,11,/,2,/
COc1ccc(Nc2ccc(OC)cc2)cc1,99*,/,15,25,1,1
COCCNC(=O)C[C@@H]1CC[C@@H]2[C@H](COC[C@H](O)CN2C(=O)Nc2ccccc2OC)O1,/,/,/,2,-1,-1
Cc1coc2cc3oc(=O)c(Cc4ccccc4)c(C)c3cc12,-5,1,7,0,/,/

# Source: PubChem BioAssay (Broad Institute)
